# Source: the supplement of paper PMC6555819
# How the values were obtained:
# Assay in all cases: PBM binding z-score (relative to random genomic background probes); higher = stronger binding; sequences stand for … in GC…GCGATTGACAGCGTAGAATGAAGG
# [1] = test system: PPARg:RXRa DBDmut IVT, anti-RXR (DBD mutation: RXRa K156A/R161A, NR concentration 270 nM, RXRa partner concentration 90 nM)
# How it was run: (§1)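 The probes on custom Agilent 4×180K protein-binding microarrays were double-stranded, with 34-nt variable regions bearing direct-repeat seeds, single-nucleotide variants, half-site ablations and random human genomic background sequences. Incubation lasted 1 h with ligand-free nuclear receptor dimers in PBS pH 7.4, 2% milk, 0.02% Triton X-100, 1 mM DTT, 0.2 mg/mL BSA and 0.4 mg/ml salmon testes DNA. Antibodies against each partner (one per run) detected bound dimers, and fluorescence scans were regression-normalized. Binding z-scores take the random background probes as reference.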
# [2] = test system: PPARg:RXRa IVT, anti-PPARg (NR concentration 270 nM, RXRa partner concentration 90 nM)
# How it was run: as §1
# [3] = test system: PPARg DBDmut:RXRa IVT, anti-PPARg (DBD mutation: PPARg1 K132A/R137A, NR concentration 270 nM, RXRa partner concentration 90 nM)
# How it was run: as §1
# [4] = test system: PPARg DBDmut IVT, anti-PPARg (DBD mutation: PPARg1 K132A/R137A, NR concentration 270 nM)
# How it was run: as §1
# [5] = test system: PPARg homodimer (NR concentration 180 nM)
# How it was run: as §1
# [6] = test system: PXR:RXRa (NR concentration 270 nM, RXRa partner concentration 90 nM)
# How it was run: as §1
# [7] = test system: PXR homodimer (NR concentration 270 nM)
# How it was run: as §1
# [8] = test system: RARa:RXR (NR concentration 270 nM, RXRa partner concentration 90 nM)
# How it was run: as §1
# [9] = test system: RARa homodimer (NR concentration 270 nM)
# How it was run: as §1
# [10] = test system: RARb:RXRa (NR concentration 270 nM, RXRa partner concentration 90 nM)
# How it was run: as §1
Sequence,PBM binding z-score [1],PBM binding z-score [2],PBM binding z-score [3],PBM binding z-score [4],PBM binding z-score [5],PBM binding z-score [6],PBM binding z-score [7],PBM binding z-score [8],PBM binding z-score [9],PBM binding z-score [10]
ACTTACGGGTCAACGAGTTTATAGCACGCGTATA,3.67,3.98,1.94,1.27,1.4,5.9,9.25,4.24,0.513,4.14
CCTACTAGTTGACCATAAGGGCAACCGAAGCTCG,0.2,0.479,0.235,-0.627,1.22,0.406,0.317,0.81,1.01,1.39
CCTACTGGGCCACGAAAGGTCTTTGATTCAGTGA,4.89,5.29,0.279,-0.311,0.598,0.109,-0.43,0.284,-0.304,0.791
TGAATGAGGTCATAAGATCAGGGAACGTTGCAAA,4.55,5.82,2.51,1.96,1.71,4.37,0.734,5.17,0.421,4.55
CCTACTGAGCCAAGGTCATTGATCAGTCAAAGCA,0.598,0.834,-0.559,-0.729,2.66,3.69,2.46,3.64,1.47,3.15
CCTACTGGGCCAAGGTCATTGTTCAGTCAAAGCA,3.1,4.53,1.57,-0.159,3.54,3.62,1.49,3.79,-0.126,3.25
CAAACTAGGTCACGAAAGCTCAAAGTCGAATGAC,8.36,8.78,1.59,1.7,2.09,2.01,-0.0695,2.59,0.726,4.42
CCTACTGGGCCATCAAGTCATTGATATCAACGTT,3.82,3.91,-0.107,0.228,0.653,-0.138,-0.334,0.32,0.00429,0.23
AGAATGAGGTTACCAAAGATCAGGGAAACGCTTG,3.53,3.38,1.26,1.04,1.16,1.38,0.241,2.16,-0.326,2.03
TCTTGTAGATCAGCAGGTTAAGAAAGCTGGCCAA,1.47,0.491,0.15,0.117,-0.272,0.155,-0.284,0.351,-0.421,0.213
ACTAGCAGGCGAAGTTTGGGTCACTCAAACAAAG,-0.461,0.0553,-0.763,-1.05,-0.0559,0.583,-0.27,1.15,-0.491,1.14
TCATGTAGGTAATACAGGTGAAAGTCGGCATCTA,3.86,3.68,0.771,0.521,0.456,0.27,-0.325,0.507,0.465,0.0857
CGTCAAAGTTCAACTAAGGTAACGTCAAGCACGC,0.771,2.28,0.0665,0.943,3.82,5.69,4.39,4.56,1.85,5.3
